Assay outcomes deposited in PubChem by National Center for Advancing Translational Sciences (NCATS).
This is a sample that favours compounds with a hit; in the whole collection about 0.39% have one here.
ERG Ets-DNA blk = ERG Ets/DNA interaction inhibition; fluorescence polarization, His-ERG Ets domain / labelled DNA; AID 624246; Potency, µM (series often up to 76.9 µM), for the others: at the highest dose FP activity, negative = inhibition, most hits filed as inhibitors; P11308; 370,000 tested, 0.028% active; active = well fitted inhibition curve with a large enough effect in the polarisation, with a control signal flat; inconclusive = small, poorly fitted or top-dose-only effect, or effect the other way, or a change in a side signal; inactive = no such curve, though single readings can be large or run the other way; the % refers to the polarisation;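 also: polarization taken with two DNA probes labelled with fluorescein and Texas red; potency is read from the fitted curve at half-maximal effect; % of control where 0% means no effect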
Target sequence (P11308 whole entry, looked up, the tested form may be a part): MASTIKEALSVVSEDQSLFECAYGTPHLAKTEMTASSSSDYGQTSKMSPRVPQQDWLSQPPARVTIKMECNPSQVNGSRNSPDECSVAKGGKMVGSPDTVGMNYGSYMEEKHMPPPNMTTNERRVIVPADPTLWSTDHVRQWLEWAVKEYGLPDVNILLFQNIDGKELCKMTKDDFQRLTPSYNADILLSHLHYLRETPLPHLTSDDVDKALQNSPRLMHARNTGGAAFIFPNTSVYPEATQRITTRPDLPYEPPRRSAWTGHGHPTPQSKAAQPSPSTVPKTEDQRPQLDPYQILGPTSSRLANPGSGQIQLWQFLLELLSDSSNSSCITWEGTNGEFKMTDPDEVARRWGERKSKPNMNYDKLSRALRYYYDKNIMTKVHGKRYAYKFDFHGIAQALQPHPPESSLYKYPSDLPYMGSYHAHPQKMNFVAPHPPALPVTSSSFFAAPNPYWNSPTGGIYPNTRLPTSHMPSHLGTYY
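His-tagged ERG Ets domain (1 uM in the protein solution; 300mM KCl, 50mM Tris-HCl, 1mM EDTA, 1mM DTT, pH 7.5) received compound, then a probe mix of 5 nM fluorescein-DNA and 100nM Texas-615-DNA. Fluorescence polarization was read for both dyes.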
Apoferritin bind = binds horse apoferritin like a general anesthetic; apoferritin/1-aminoanthracene competitive binding, fluorescence; Potency, µM (titrated, usually from 77.5 µM), for inactives: at the top dose activity change, negative = displacement, usual class: inhibitors; 350,000 tested, 0.074% active; AID 485281; also: potency is read from the fitted curve at half-maximal effect; % is scaled to controls: 0 for no effect and ±100 for the full control effect; nearly all actives have a fitted effect of over 20% in size
Target sequence (P02791 2-175 limits assumed): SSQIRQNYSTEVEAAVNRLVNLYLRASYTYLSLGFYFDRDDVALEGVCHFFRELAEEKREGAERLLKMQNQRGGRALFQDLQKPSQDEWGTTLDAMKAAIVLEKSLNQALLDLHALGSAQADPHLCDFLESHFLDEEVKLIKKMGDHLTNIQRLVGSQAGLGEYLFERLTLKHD
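In PBS, apoferritin at 10 uM is loaded with 1-AMA from a 50% saturated solution. After 10 min of compound exposure at ambient temperature, reduced 535 nm fluorescence indicates probe displacement.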
CCT modulator = cytosolic chaperonin activity modulation. purified chaperonin ATPase assay, HTRF ADP detection, 30 min. activity change, % (test concentration not listed), hits read low. 360,000 tested, 0.3% active. AID 651819; in the data active = activity change below about -30%; also: % is scaled to controls: 0 for no effect and ±100 for the full control effect
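Nucleotide hydrolysis assay: TRiC at 20–40 nM final (set by batch activity) with 10 uM ATP, 30 min at 37 °C, in presence of 76 uM compound. Detection by competitive ADP HTRF, 30 min ambient.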
Mm-Cpn inhibitor = M. maripaludis TRiC chaperonin inhibition; Potency, µM (titrated, usually from 76.9 µM), for the others: at the highest dose activity, negative = inhibition, most hits filed as inhibitors; purified Mm-Cpn ATPase, ADP Transcreener TR-FRET; 330,000 tested, 0.031% active; also: potency is read from the fitted curve at half-maximal effect; % is scaled to controls: 0 for no effect and ±100 for the full control effect; nearly all actives have a fitted effect of over 80% in size
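25 nM Mm-CPN + cpd, 10 min 37°C; + 10 uM ATP, 30 min 37°C; buffer 30 mM Tris pH 7.4, 100 mM KCl, 5 mM MgCl2, 1 mM DTT; Transcreener ADP HTRF detection 30 min RT.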
* hit, by the source's call; ? = inconclusive; . = no result given; [ ] = remark or other dose. Unless noted, calls follow the shape of the dose curve; as a rule, active = well fitted curve in the direction sought with a large enough effect; inconclusive = small, poorly fitted or top-dose-only effect, or another doubt; inactive = no such curve, though single readings can be large; an effect the other way counts as inactive or inconclusive.

SMILES	ERG Ets-DNA blk	Apoferritin bind	CCT modulator	Mm-Cpn inhibitor
Cc1cc2ccccc2n1CCNC(=O)c1ccc(S(=O)(=O)N2CCOCC2)cc1	.	-13%	-5	32µM*
O=C(c1ccc(Cl)cc1Cl)N1CCN(c2ccccn2)CC1	-13%	-3%	-33*	1%
NC(=O)C1CCN(c2nc(-c3cccc(Br)c3)cs2)CC1	.	.	.	-1%
CCOC(=O)c1cc(OC(=O)c2cccc([N+](=O)[O-])c2)n(-c2ccccc2)n1	3%	-10%	-35*	0%
COc1ccc2c3c(c(=O)oc2c1)C1O[C@](CCCCN2C(=O)c4ccccc4C2=O)(Cc2cc(OC)c(OC)cc21)O3	.	-17%[15.3 µM]	.	-7%[15.4 µM]
COc1cccc(NC(=O)CN(C)C(=O)CC2CCCC2)c1	-8%	.	-34*	.
COc1ccccc1C(=O)COC(=O)Cn1[nH]c(=O)c2ccccc2c1=O	-4%	.	-31*	1%
COc1ccc(N2CCN(C(CNC(=O)C(=O)NCCCO)c3ccco3)CC2)cc1 (configuration not stated)	9%	-6%	-69*	1%
CCOc1ccccc1NC(=O)c1cc(S(=O)(=O)NCc2ccco2)ccc1F	7%	-5%	-67*	-2%
FC(F)(F)c1ccccc1NC(=S)N1CCCC1	9%	5%	-38*	-1%
Cc1cc(/C=C2\NC(=S)NC2=O)c(C)n1-c1cccnc1	1%	-6%	-83*	-1%
COC(=O)c1ccc(/C=N/OCC(=O)NC2CCCC(C)C2C)cc1 (configuration not stated)	3%	11µM*	0	0%
Cc1nn(C)c(Cl)c1S(=O)(=O)N[C@@H](c1ccccc1)[C@]1(C)C[C@H]1[C@@H](C)C(=O)Nc1ccc2ccccc2c1	-2%	8%	-70*	-1%
CCC(=O)N1CCc2cc(S(=O)(=O)CCC(=O)NCc3ccc(C)cc3)ccc21	-14%	2%	-3	-1%
CCOc1ccc(CNC(=O)Nc2ccc3c(c2)N(C)C(=O)c2ccccc2S3)cc1	-9%	4%	.	.
CCn1c(SCC(=O)Nc2cc(C)on2)nc2sc3c(c2c1=O)CCCC3	.	1%	4	-10%
CCC(=O)N1CCc2cc(S(=O)(=O)CCC(=O)NCc3cccc(OC)c3)ccc21	0%	-6%	-66*	-1%
CCC(=O)N1CCc2cc(S(=O)(=O)CCC(=O)NC3CCCCC3)ccc21	18%	-8%	-75*	2%
COCCN(C(=O)CSc1nc2ccc(C)cc2[nH]1)c1c(N)n(Cc2ccccc2)c(=O)[nH]c1=O	4%	-1%	-39*	2%
O=S(=O)(NNc1ccc(Cl)nn1)c1ccc(F)cc1	-18%	6%	-69*	1%
CNC(=O)c1ccsc1NC(=O)c1ccc(S(=O)(=O)N2CCCc3ccccc32)cc1	15%	39%	0	28µM*
O=C(Cc1ccccc1)NN1C(=O)/C(=C/c2ccc(C(=O)O)cc2)SC1=S	24%	-13%	-35*	3%
CCCNC(=O)NS(=O)(=O)c1ccc(Cl)cc1	35%	4%	1	2%
O=C(CNc1ccc(C(F)(F)F)cc1[N+](=O)[O-])OCC(=O)c1ccccc1	-1%	28µM*	-2	0%
COc1ccccc1-c1cc(NC(C)=O)c2ncc(-c3ccccc3)n2c1	.	.	-6	.
SMILES	ERG Ets-DNA blk	Apoferritin bind	CCT modulator	Mm-Cpn inhibitor
COCCCn1c(=S)[nH]c(C)c(C)c1=O	?	35%	2	0%
C=C(C)C(=O)OC1(C(F)(F)F)Oc2cc(C)ccc2NC1=O (configuration not stated)	-14%	18µM*	-5	-1%
COc1ccc(N(CC(=O)NCC2CCCO2)S(=O)(=O)c2c(C)noc2C)cc1 (configuration not stated)	-14%	-7%	-65*	1%
CC1=C(C(=O)OCc2ccccc2)C(c2cccc(Cl)c2Cl)CC(=O)N1 (configuration not stated)	0%	-6%	.	.
CCOc1c2ccc(C(=O)NCc3ccc(OC(F)(F)F)cc3)cc2nn1CC	-1%	-15%	-59*	0%
CC(C)C(NC(=O)OC(C)(C)C)C(=O)NC(CCC(=O)OCc1ccccc1)C(N)=O (configuration not stated)	4%	-5%	-1	1%
Cc1ccc(-c2nn3c(=O)cc(CN4CCN(C(=O)Nc5cc(Cl)ccc5C)CC4)nc3s2)cc1	13%	50%	.	.
COc1ccc(C(=O)NCCC2=CCCCC2)cc1	-6%	2%	-1	0%
CCOC(=O)N1CCN(C(=O)CNC(=O)c2ccc(Br)o2)CC1	4%	-4%	-53*	-2%
COC(=O)COc1ccc(S(=O)(=O)NCCC2=CCCCC2)cc1	.	?	0	2%
COc1ccc(OC)c(NC(=O)c2cc(S(=O)(=O)NCc3ccco3)ccc2F)c1	-1%	?	-1	1%
CN(C)S(=O)(=O)c1ccc(N2CCCC2)c(C(=O)NNC(=O)c2ccc(F)cc2)c1	5%	.	-61*	-1%
NNC(=O)CNC(=O)C12CC3CC(CC(C3)C1)C2	1%	7.9µM*	-1	2%
CN1CCN(c2cc(N3CCN(C(=O)c4ccco4)CC3)c3c4c(onc24)-c2ccccc2C3=O)CC1	-19%	-4%	-1	-10%
N#Cc1c(N)nc(SCC(=O)C23CC4CC(CC(C4)C2)C3)c(C#N)c1-c1ccc(Cl)cc1	1%	-9%	-40*	-7%
CN(C)c1cc2c(cc1NC(=O)c1ccc(F)cc1)n(C)c(=O)n2C	-5%	-2%	.	.
Cc1cc(NS(=O)(=O)c2ccc(NC(=O)COc3ccc(C#N)cc3)cc2)nc(C)n1	-4%	.	-32*	-3%
CCC(=O)N1CCc2cc(S(=O)(=O)CCC(=O)NCc3ccc(F)cc3)ccc21	-8%	-2%	.	.
Cc1csc2nc(O)c(C(=O)NC3CCCCCC3)c(=O)n12	-1%	.	-35*	-3%
Nc1nc(N2CCN(Cc3ccccc3)CC2)n[nH]1	35µM*	-1%	1	0%
CN(C)c1ccc(-c2ccc(C3C4C=CCCC4(C)C(=O)N3Cc3ccccc3)c(F)c2)cc1 (configuration not stated)	.	22%	.	.
Cc1ccc(C(=O)C2=C(O)C(=O)N(c3ncccn3)C2c2ccc(F)cc2)o1 (configuration not stated)	7%	-6%	-4	-20%
CCS(=O)(=O)N1CCN(S(=O)(=O)c2ccccc2)CC1	4%	-8%	0	1%
CCN(CC)c1ccc2cc(C=O)c(=O)oc2c1	-14%	-8%	0	.
CCOc1cc(CNc2ccc(N(C)C)cc2)cc(Br)c1OCC(=O)NC(C)(C)C	-9%	?	-4	25µM*
Cc1cc(C)c(NC(=O)CN(C)CC(=O)N(C)CC(=O)Nc2c(Cl)cccc2Cl)c(C)c1	12%	.	-57*	0%
O=C(Cn1ncc2c3ccccc3n(Cc3ccccc3)c2c1=O)NCCN1CCOCC1	-12%	-12%	-34*	1%
CN(C)CCCO[C@H]1[C@@H]2OC(C)(C)O[C@@H]2O[C@@H]1[C@H](O)CO	.	-10%[29.3 µM]	.	.
Cc1nnnn1/C(=C\c1ccccc1)C(=O)OCC(=O)N(C)C1CCS(=O)(=O)C1 (configuration not stated)	-1%	-8%	-3	3%
O=C(NCCCN1CCOCC1)c1ccc(S(=O)(=O)Nc2ccccc2)cc1	2%	.	0	0%
